MRP-1 activ – activators of MRP-1 | H69AR cells + doxorubicin, viability rescue, CellTiter-Glo | viability increase, % at 10 µM | 0.61% of 140,000 active;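 active means viability gain under doxorubicin at or above a set limit, the compound median plus 3 SD, cut at about 4.7% in these data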;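 further: MRP-1 overexpressing cells given doxorubicin 25 µM after compound pretreatment; 18-22 h compound pretreatment then 72 h with doxorubicin before readout; 0% = doxorubicin-only wells and 100% = vehicle-treated cells without doxorubicin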
S1P2 ag – S1P2 (human) receptor agonism. activation, % at 4.5 µM. S1P2-expressing cell line, agonist reporter read-out. O95136. 0.46% of 97,000 active; in the data active means activation above about 16%;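 further: 0% = vehicle low control and 100% = maximal reference agonist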
S1P2 antag – S1P2 (human) receptor antagonism | O95136 | inhibition, % at 5 µM | 0.21% of 97,000 active | cell-based S1P2 antagonist assay, inhibition at 5 uM; in the data active means inhibition above about 45%;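 further: CRE beta-lactamase reporter cells expressing human S1P2 stimulated with S1P; 0% = agonist at EC80 alone and 100% = agonist plus reference antagonist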
GALR2 blocker – blocks the human galanin receptor 2; O43603; GALR2-expressing cells, antagonist mode; inhibition, % at 4 µM; 0.39% of 140,000 active; AID 828;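 further: cells stimulated with galanin 1-16 at roughly its EC80; 0% = agonist challenge control and 100% = basal control without agonist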
Target sequence (O43603 whole entry, looked up): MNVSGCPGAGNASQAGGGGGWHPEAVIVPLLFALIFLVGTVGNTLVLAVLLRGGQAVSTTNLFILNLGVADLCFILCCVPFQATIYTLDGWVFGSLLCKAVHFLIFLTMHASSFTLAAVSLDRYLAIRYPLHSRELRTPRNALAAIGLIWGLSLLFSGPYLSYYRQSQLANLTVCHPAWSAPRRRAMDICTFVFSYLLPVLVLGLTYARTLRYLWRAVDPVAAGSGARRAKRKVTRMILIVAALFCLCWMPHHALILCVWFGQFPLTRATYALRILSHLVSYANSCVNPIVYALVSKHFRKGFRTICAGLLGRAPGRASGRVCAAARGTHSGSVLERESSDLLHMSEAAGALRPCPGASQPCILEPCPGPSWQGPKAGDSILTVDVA
GALR2 agonist – agonists of human galanin receptor 2 (GALR2). O43603. GALR2-expressing cells, agonist activation read-out. activation, % (no concentration beside the values). 0.48% of 140,000 active. AID 803; in the data active means activation above about 5%, passing the limit was not always enough;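 further: 0% = vehicle buffer wells and 100% = reference agonist at full effect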
MRP resist rev – MRP-mediated drug resistance reversal; H69AR cells + 2 uM doxorubicin, CellTiter-Glo, 72 h; differential viability (reversal), % at 10 µM; 0.04% of 85,000 active;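 active means viability drop by adding the cancer drug above about 55%, with treated viability meeting a 40% cutoff, limit read from the data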;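 further: viability without doxorubicin minus viability with 2 µM doxorubicin for each compound; larger differential means the compound sensitizes cells more to doxorubicin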
GALR2 ant conf – confirmation of human galanin receptor 2 (GALR2) antagonists; shares compounds with GALR2 blocker; GALR2-expressing cells, antagonist mode, inhibition; inhibition, % at 4 µM; 60% of 480 active;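 further: cells stimulated with galanin at about its EC80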
BLA inhib ctr – beta-lactamase inhibition, GALR2 counterscreen; CHO NFAT-BLA reporter, beta-lactamase FRET, thapsigargin-stimulated; shares compounds with GALR2 blocker; inhibition, % at 4.2 µM; 36% of 480 active;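 active means inhibition above the mean inhibition across tested compounds plus 3 SD, cut at about 27% in these data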;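 further: 0% = 500 nM thapsigargin stimulated wells and 100% = unstimulated BSA only wells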
* = called active by the depositor; . = no result shown. A selection: hits, their analogues and other compounds. The true share with any hit is near 1.8%. Unless noted, no stated cut-off is given here; in the data, active means inhibition above about 27%; inactive means the rest.

SMILES	MRP-1 activ	S1P2 ag	S1P2 antag	GALR2 blocker	GALR2 agonist	MRP resist rev	GALR2 ant conf	BLA inhib ctr
O=C(Nc1cccc([N+](=O)[O-])c1)c1cnccn1	-2	.	.	3	-1	.	.	.
Cn1cc(Br)c(C(=O)NNC(=O)c2ccccc2)n1	-1	.	.	1	-1	.	.	.
Cc1cc(N/N=C/c2cccc(Cl)c2)nc(NCc2ccccc2)n1	3	.	.	-3	-1	.	.	.
CC(=O)c1ccc(NC(=O)c2cc3nc4c(c(C(F)(F)F)n3n2)CCCC4)cc1	1	-1	-19	31*	-1	.	2	1
O=C(/C=C/c1ccc(Cl)cc1)NC(=S)Nc1ccc(NC(=O)c2ccco2)cc1	-5	.	.	46*	-2	.	53*	23
C=CCN1C(=O)N/C(=C/c2ccc(N3CCOCC3)o2)C1=O	-5	.	.	38*	1	.	14	13
Cc1ccc2c(Cl)c(C(=O)Nc3cc(C)on3)sc2c1	-1	-3	5	29*	-2	-6	10	11
COc1ccc2[nH]c3c(NCc4ccco4)ncnc3c2c1	-7	-10	-4	28*	-2	-4	23	8
Cc1ccc2nc(-c3ccc(NS(=O)(=O)c4ccc(F)c(F)c4)cc3)sc2c1	-2	.	.	5	2	.	.	.
CCCCOC(=O)CCn1[nH]c(=O)c2ccccc2c1=O	-3	-4	25	-3	-2	16	.	.
CC(=O)c1c(C)[nH]c(C(=O)COC(=O)c2cc(S(=O)(=O)N(C)c3ccccc3)ccc2Cl)c1C	-2	.	.	28*	-1	.	14	2
NC1=NC(=O)CC(C(=O)NCc2ccccc2)S1 (stereo not drawn)	-1	-2	-6	-3	-2	.	.	.
CCC1=Nc2cc(C(=O)NCc3ccco3)ccc2Sc2ccc(C)cc21	-3	.	.	31*	1	.	11	18
O=c1c(Cl)c(NCCCO)cnn1-c1nc2ccccc2[nH]1	-6	-4	30	36*	-3	0	42*	37*
Cc1ccc(S(=O)(=O)NCc2ccncc2)cc1	1	0	37	31*	-1	-11	39*	5
C1=CCC(/C=N/n2cnnc2)CC1 (stereo not drawn)	-1	.	.	-1	-1	-1	.	.
CCNc1cc2n(c(=O)n1)CCc1cc(OC)c(OC)cc1-2	-3	9	-28	-5	-2	11	.	.
COC(=O)C1C(=O)C=C(Nc2ccc(F)cc2F)CC1c1ccccc1 (stereo not drawn)	-3	.	.	-2	-1	.	.	.
O=C(OCc1nc2scc(-c3ccccc3)c2c(=O)[nH]1)c1cc([N+](=O)[O-])ccc1Cl	0	.	.	6	0	.	.	.
COc1ccc(C(=O)/C(=C\c2ccco2)N2C=CC=CC2=C(C#N)C#N)cc1	-7	2	40	42*	-1	.	52*	49*
O=[N+]([O-])c1ccc(O)c(/C=N/Nc2nc3ccccc3[nH]2)c1	-3	.	.	14	-2	.	.	.
N#C/C(=C\c1c(N2CCC(C(N)=O)CC2)nc2ccccn2c1=O)C(=O)NCc1ccco1	-2	.	.	2	0	.	.	.
O=c1c(O)c(-c2cccs2)oc2ccccc12	-4	-6	15	29*	-2	-13	31*	37*
CCN(CC)c1ccc(C(=O)N/N=C(\C)c2ccc(O)cc2)cc1	-3	.	.	30*	-3	.	24	7
Cc1cccc(C)c1NC(=O)c1ccc(-n2cncn2)nc1	-1	-2	25	11	-1	.	.	.
COc1ccc(C(=O)N(c2ccccc2)C2C=CS(=O)(=O)C2)cc1 (stereo not drawn)	-4	-2	21	30*	-1	1	22	0
COc1ccc(NC(=O)CSc2ncc(-c3ccc(F)cc3)n2Cc2ccco2)cc1	-2	-4	-39	3	-2	7	.	.
CC(C)(C)c1ccc(S(=O)(=O)Nc2cccnc2)cc1	-2	-6	23	8	-2	19	.	.
O=C(Nc1ccccc1)c1nnsc1S(=O)c1ccc(Cl)cc1 (stereo not drawn)	-7	-6	64*	39*	-4	.	35*	56*
